Screening results as filed in PubChem.
Gal4-VP16 FLuc: inhibits Gal4-VP16 luciferase reporter, ROR gamma counter-screen; Drosophila S2 Gal4-VP16 UAS-luciferase, luminescence, 20 h; Potency, µM (titrated, usually from 53.6 µM), for the others: at the top dose activity, negative = inhibition, actives largely listed as inhibitors; 310,000 compounds, 3.5% hits;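 also: Gal4-VP16 expression switched on by copper sulfate through the metallothionein promoter; nearly all actives have a fitted effect of over 50% in size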
TDP1 inh: inhibitors of human tyrosyl-DNA phosphodiesterase TDP1 | Q9NUW8 | recombinant TDP1, AlphaScreen DNA substrate cleavage | Potency, µM (highest dose often 130 µM), inactives show top-dose activity change, negative = inhibition, hits mostly inhibitors | 350,000 compounds, 0.28% hits | AID 485290; also: nearly all actives have a fitted effect of over 40% in size
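E. coli-derived human Tdp1, 1 nM final. Cpd preinc 15 min RT; substrate 15 nM final, 5 min RT; AS bead mix 10 ug/ml final, 10 min RT. Signal loss = tyrosine-FITC cleavage. No-enzyme wells = max signal.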
DT40 TDP1 no CPT: qHTS for Inhibitors of human tyrosyl-DNA phosphodiesterase 1 (TDP1): qHTS in cells in absence of CPT; DT40 Tdp1-/- hTDP1 cells, no CPT, ATP luminescence, 48 h; Potency, µM (series often up to 46.2 µM), for inactives: at the top dose activity change, negative = growth inhibition, most hits filed as inhibitors; 420,000 compounds, 15% hits; also: nearly all actives have a fitted effect of over 55% in size
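Compound effects on proliferation are scored in DT40 Tdp1-/-;hTDP1 cells in the absence of CPT. ATP levels (CellTiter-Glo luminescence) are recorded after a ≥48 hr, 37 °C incubation.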
RORg inh: blocks mouse ROR gamma transcriptional activity; Potency, µM (highest dose often 53.6 µM), for the others: at the highest dose activity change, negative = inhibition, most hits filed as inhibitors; 310,000 compounds, 5.4% hits; P51450; Drosophila S2 Gal4-RORgamma UAS-luciferase reporter, 20 h; AID 2551; also: nearly all actives have a fitted effect of over 60% in size
Target sequence (P51450 whole entry, looked up, the tested form may be a part): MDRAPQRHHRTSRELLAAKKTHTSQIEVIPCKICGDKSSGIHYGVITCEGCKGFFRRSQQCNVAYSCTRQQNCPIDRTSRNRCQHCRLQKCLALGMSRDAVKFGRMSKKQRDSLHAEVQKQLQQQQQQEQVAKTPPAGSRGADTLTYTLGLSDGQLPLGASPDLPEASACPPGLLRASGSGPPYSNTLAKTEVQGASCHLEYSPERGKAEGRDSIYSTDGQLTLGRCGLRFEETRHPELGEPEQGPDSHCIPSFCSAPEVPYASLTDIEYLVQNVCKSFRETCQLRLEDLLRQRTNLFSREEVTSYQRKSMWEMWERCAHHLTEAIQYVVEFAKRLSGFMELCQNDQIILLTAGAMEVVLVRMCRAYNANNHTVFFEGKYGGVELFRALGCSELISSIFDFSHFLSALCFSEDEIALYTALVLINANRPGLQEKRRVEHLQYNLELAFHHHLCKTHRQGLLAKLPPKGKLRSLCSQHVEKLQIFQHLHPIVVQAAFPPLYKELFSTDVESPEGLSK
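ROR gamma transcriptional activity was tracked as Gal4-UAS luciferase output in stably transfected Drosophila Schneider cells, with compound added 1 hr before 700 uM copper sulfate induction and a 20 hr ambient-temperature incubation.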
TDP1 cell CPT: DT40-hTDP1 cell growth loss with CPT | 420,000 compounds, 12% hits | chicken DT40 Tdp1-/-;hTDP1 cells + 20 nM CPT, ATP luminescence, 48 h | Potency, µM (series often up to 46.2 µM), for inactives: at the highest dose activity change, negative = growth inhibition, usual class: inhibitors | AID 686979; also: nearly all actives have a fitted effect of over 55% in size
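Chicken DT40 Tdp1-/- cells stably complemented with human TDP1 were seeded at 400 cells/well in medium containing 20 nM camptothecin, exposed to pin-transferred compounds, and grown at 37 °C for at least 48 hr. Viability was read as ATP luminescence.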
Starred values were filed as active, the others as inactive; u = inconclusive; x = no result shown; [ ] = dose if it differs, or a comment. Sampled rows, rich in hits. Any-hit rate of the full collection: about 19%. Calls follow the shape of the dose curve; as a rule, active = well fitted curve in the direction sought with a large enough effect; inconclusive = small, poorly fitted or top-dose-only effect, or another doubt; inactive = no such curve, though single readings can be large; an effect the other way counts as inactive or inconclusive. % is scaled to controls: 0 for no effect and ±100 for the full control effect; potency is read from the fitted curve at half-maximal effect.

SMILES	Gal4-VP16 FLuc	TDP1 inh	DT40 TDP1 no CPT	RORg inh	TDP1 cell CPT
Cc1nn(C)c(C)c1Nc1ccc(N2C(=O)C3C4C=CC(C4)C3C2=O)cc1[N+](=O)[O-] (centres undefined)	5%	3%	23µM*	-2%	u
CC(C)(C)OC(=O)CC(S(=O)(=O)c1ccccc1)S(=O)(=O)c1ccccc1	x	x	0.92µM*	x	1.3µM*
CCOc1cc(N2CCOCC2)c(OCC)cc1NC(=O)CN1CCC(Cc2ccccc2)CC1	6%	2%	u	-18%	23µM*
c1ccc(-c2cn(C[C@H]3CC[C@@H]([C@@H]4CC[C@H](Cn5cc(-c6ccccn6)nn5)O4)O3)nn2)nc1	-2%	x	-24%	-6%	-28%
CS(=O)(=O)N1CCC(C(=O)NCc2ccc(F)cc2Cl)CC1	14%	5%	-19%	u	1%
CCOc1ccccc1C(=O)Nc1nnc(C(C)C)s1	-3%	4%	u	33%	u
Cc1cc(C)c(NC(=S)NC(=O)c2c(Cl)c(C)nn2C)c([N+](=O)[O-])c1	u	0%	-11%	20µM*	6%
CCc1nnc(NC(=O)c2ccc(-c3cc(C(F)(F)F)ccc3Cl)o2)s1	1%	1%	-24%	-16%	u
CCSc1ccccc1C(=O)N1CCCC1	0%	0%	-11%	21%	-12%
COc1cc(-c2ccc3oc(-c4cccc(C)c4)c(C#CC4(O)CCCCC4)c3c2)cc(OC)c1OC	x	3%	16µM*	x	16µM*
O=C1OCCC1Sc1nnc2c(n1)[nH]c1ccccc12 (centres undefined)	x	x	-3%	x	12%
CCCn1cnc2cc(NCc3cccc(OC)c3)ccc21	19%	7%	u	7%	-23%
CC1(C)C2CC=C(/C=N/n3cnnc3)C1C2 (centres undefined)	-4%	4%	-24%	-5%	-25%
Cc1ccc(S(=O)(=O)N2CCCCC2)cc1NC(=O)CSc1ccc2c(c1)OCCO2	-17%	5%	u	3%	23µM*
CC1(C)CC2CC(C)(CN2C(=O)c2ccccc2)C1 (centres undefined)	4%	4%	-23%	-1%	16µM*
COc1ccc(NC(=O)c2sc3nc(N4CCCC4)c4c(c3c2N)CC(C)(C)OC4)c(OC)c1	-5%	4%	-28%	-4%	u
Cc1cc(C)c(NC(=O)Nc2ccc3c(c2)OCO3)c(C)c1	-16%	1%[56.1 µM]	u	32%	12µM*
CC(=O)Nc1ccc(NS(=O)(=O)c2cc(-c3cnc(C4CC4)o3)ccc2C)cc1	2%	-1%	2.3µM*	-5%	2.9µM*
COc1ccc2c(c1)CCc1c(C(=O)NCc3ccc(F)cc3)noc1-2	-21%	9%	-36%	-22%	6%
CCOc1ccccc1N(C(=O)Nc1ccc(Cl)cc1)C1=NC(C)CS1 (centres undefined)	-10%	0%	u	u	-8%
Cc1noc(C)c1COC(=O)c1ccc(F)c(S(=O)(=O)N2CCOCC2)c1	x	2%	6%	x	3%
COc1cc2c(cc1OC)C(c1ccc3c(c1)OCO3)CC(=O)N2 (centres undefined)	-1%	5%	u	-19%	5%
Cc1ccc(Cn2ncc3c(N4CCN(Cc5ccc(Cl)cc5)CC4)ncnc32)cc1	u	6%	16µM*	u	18µM*
CC(C)CC(c1nnnn1CC1CCCO1)N1CCN(c2cccc(Cl)c2)CC1 (centres undefined)	-1%	5%	16µM*	u	26µM*
O=[N+]([O-])c1ccc(OCCO)nc1	-4%	0%	-6%	-8%	2%
SMILES	Gal4-VP16 FLuc	TDP1 inh	DT40 TDP1 no CPT	RORg inh	TDP1 cell CPT
COc1ccc(-c2cn(-c3ccccc3)c(=S)[nH]2)cc1OC	11µM*	x	9%	5.6µM*	0%
Cc1oc(-c2cccc(Cl)c2)nc1CN1CCC(C(=O)NCCCN2CCN(c3ccccc3F)CC2)CC1	x	5%	3.7µM*	x	2.9µM*
CC(=O)Nc1ccc(S(=O)(=O)Nc2cc(-c3cn4ccccc4n3)ccc2C)cc1	x	7%	21µM*	x	u
CC1(C(=O)NS(=O)(=O)C2CC2)CCCN(C(=O)Cc2ccc3ccccc3c2)C1 (centres undefined)	x	x	10µM*	x	9.2µM*
Cc1[nH]n(-c2ccccc2)c(=O)c1/C=N\NC(=O)C1COc2ccccc2O1 (centres undefined)	1.1µM*	11%	5.2µM*	0.79µM*	3.3µM*
Cc1c(C(=O)N2CCN(c3ccc(F)cc3)CC2)sc2nc3n(c(=O)c12)CCC3	0%	3%	u	-16%	u
COC(=O)c1ccc(COc2cccc3c2OC(C)(C)C3)cc1	3%	7%	-28%	u	u
CCOC(=O)c1cnc2cc(C(F)(F)F)ccc2c1N1CCN(c2ccc(F)cc2)CC1	x	1%	21µM*	x	u
Fc1ccc(Nc2nc(NCc3ccco3)c3ccccc3n2)cc1	u	x	6.5µM*	u	9.2µM*
CN1CCN(CCCNC(=O)Nc2ccc([N+](=O)[O-])cc2)CC1	1%	x	7%	-3%	8%
CCN(CC)Cc1c(NC(=O)c2ccc(OC)cc2)sc2c1CCCC2	x	0%[12.3 µM]	u	x	18µM*
COc1ccc(NC(=O)CN(C)S(=O)(=O)c2ccc3[nH]c4c(c3c2)CCCC4)cc1Cl	x	11%	u	x	23µM*
O=C(Nc1nc2ccccc2[nH]1)C1CCCC1	u	u	-19%	7.1µM*	-4%
CCCCn1nc(C(=O)N(CCOC)c2c(N)n(CCCC)c(=O)[nH]c2=O)c2ccccc2c1=O	x	1%	18%	x	-1%
Cc1ccc(NC(=O)CN2CCc3ccccc3C2)cc1F	0%	-2%	u	45%	-6%
Cn1c(SCC(=O)N/N=C/C=C/c2ccco2)nc2ccccc21	-6%	u	18µM*	u	18µM*
Cc1oc(-c2ccccc2)nc1CNS(=O)(=O)c1ccc(Cl)cc1	x	6%	-30%	x	u
COC(=O)[C@H](Cc1ccc(O)cc1)NC(=O)Cn1cnc(C(=O)Nc2ccc(C)c(C)c2)n1	x	0%[56.1 µM]	-21%	x	-17%
